# How the values were obtained:
# Assay in all cases: DAPPL (digital affinity profiling via proximity ligation, sequencing); 10 mM Tris-HCl pH 7.5, 50 mM NaCl, 1 mM DTT, 4% glycerol, room temperature, 30 min; GST-TFs on glutathione beads, 16-mer random dsDNA library, 0.1% formaldehyde crosslink after washing; high values mean tight binding
# [1] = biological target: T1, FEV (Homo sapiens, UniProt Q99581 1-238); details: protein: recombinant; tags: N-terminal GST; dsDNA, one strand shown
# T1 sequence: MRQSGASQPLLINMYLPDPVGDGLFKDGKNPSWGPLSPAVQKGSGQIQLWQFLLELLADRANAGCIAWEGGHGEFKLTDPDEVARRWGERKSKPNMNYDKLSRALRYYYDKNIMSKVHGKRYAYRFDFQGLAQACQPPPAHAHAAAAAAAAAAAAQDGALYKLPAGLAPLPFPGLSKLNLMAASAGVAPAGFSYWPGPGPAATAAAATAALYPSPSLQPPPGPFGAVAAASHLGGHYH
# In short: (§1)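 The binding signal reported is, for every hexamer, its read frequency for a factor over its read frequency for the tag-only sample. Reads came from pools of yeast-expressed, GST-fused human transcription factors on glutathione beads, barcoded with DNA and mixed with that sample, which were incubated with 200 nmole of a random double-stranded 16-mer DNA library in Tris/NaCl/DTT/glycerol buffer at room temperature for 30 min. After washing, the pools were crosslinked with 0.1% formaldehyde, proximity-ligated with BsaI/T4 ligase for 1 h at 37 °C, PCR-amplified and sequenced on an Illumina NextSeq500.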
# [2] = biological target: ETV5 (Homo sapiens, UniProt P41161 1-510); details: protein: recombinant; tags: N-terminal GST; dsDNA, one strand shown
# Chain of ETV5 (P41161 whole entry): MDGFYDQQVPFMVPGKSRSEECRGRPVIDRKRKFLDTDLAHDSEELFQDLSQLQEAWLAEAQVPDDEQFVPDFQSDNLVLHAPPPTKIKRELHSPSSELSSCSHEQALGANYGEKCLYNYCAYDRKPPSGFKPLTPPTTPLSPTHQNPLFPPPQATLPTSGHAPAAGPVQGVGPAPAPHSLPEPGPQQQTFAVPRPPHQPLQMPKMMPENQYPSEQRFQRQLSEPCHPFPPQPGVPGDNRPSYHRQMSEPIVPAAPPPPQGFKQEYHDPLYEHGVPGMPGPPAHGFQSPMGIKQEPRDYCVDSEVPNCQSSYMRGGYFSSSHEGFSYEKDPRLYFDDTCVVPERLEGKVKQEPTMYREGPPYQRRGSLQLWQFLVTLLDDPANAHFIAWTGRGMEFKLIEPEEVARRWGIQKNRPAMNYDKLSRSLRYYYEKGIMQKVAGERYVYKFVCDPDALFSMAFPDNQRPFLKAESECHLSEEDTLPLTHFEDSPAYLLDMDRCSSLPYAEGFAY
# In short: as §1
# [3] = biological target: HSF1 (Homo sapiens, UniProt Q00613 1-529); details: protein: recombinant; tags: N-terminal GST; chain copies: 3; dsDNA, one strand shown
# Chain of HSF1 (Q00613 whole entry): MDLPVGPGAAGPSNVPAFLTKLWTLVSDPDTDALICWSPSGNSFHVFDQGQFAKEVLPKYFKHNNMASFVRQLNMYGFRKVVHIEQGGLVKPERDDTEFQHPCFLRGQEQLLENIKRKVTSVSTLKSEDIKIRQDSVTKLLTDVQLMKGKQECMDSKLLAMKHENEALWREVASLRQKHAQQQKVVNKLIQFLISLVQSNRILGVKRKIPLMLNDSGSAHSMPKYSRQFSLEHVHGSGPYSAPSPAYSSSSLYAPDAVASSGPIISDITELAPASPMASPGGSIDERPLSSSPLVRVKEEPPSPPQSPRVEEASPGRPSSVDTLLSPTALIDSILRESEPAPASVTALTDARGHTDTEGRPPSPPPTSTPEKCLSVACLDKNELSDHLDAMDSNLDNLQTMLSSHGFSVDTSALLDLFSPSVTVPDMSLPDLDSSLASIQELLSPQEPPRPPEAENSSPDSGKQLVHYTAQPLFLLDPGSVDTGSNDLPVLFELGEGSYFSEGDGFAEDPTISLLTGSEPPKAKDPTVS
# In short: as §1
# [4] = biological target: T2, SPIC (Homo sapiens, UniProt Q8N5J4 1-248); details: protein: recombinant; tags: N-terminal GST; dsDNA, one strand shown
# T2 sequence: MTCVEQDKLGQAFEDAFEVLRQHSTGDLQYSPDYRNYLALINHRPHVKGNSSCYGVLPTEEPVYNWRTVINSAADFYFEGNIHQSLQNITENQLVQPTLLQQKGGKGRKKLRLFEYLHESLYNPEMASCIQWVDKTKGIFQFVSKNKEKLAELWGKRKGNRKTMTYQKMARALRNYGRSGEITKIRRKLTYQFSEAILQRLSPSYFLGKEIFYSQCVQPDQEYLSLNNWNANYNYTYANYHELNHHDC
# In short: as §1
# [5] = biological target: ELF4 (Homo sapiens, UniProt Q99607 1-663); details: protein: recombinant; tags: N-terminal GST; dsDNA, one strand shown
# Chain of ELF4 (Q99607 whole entry): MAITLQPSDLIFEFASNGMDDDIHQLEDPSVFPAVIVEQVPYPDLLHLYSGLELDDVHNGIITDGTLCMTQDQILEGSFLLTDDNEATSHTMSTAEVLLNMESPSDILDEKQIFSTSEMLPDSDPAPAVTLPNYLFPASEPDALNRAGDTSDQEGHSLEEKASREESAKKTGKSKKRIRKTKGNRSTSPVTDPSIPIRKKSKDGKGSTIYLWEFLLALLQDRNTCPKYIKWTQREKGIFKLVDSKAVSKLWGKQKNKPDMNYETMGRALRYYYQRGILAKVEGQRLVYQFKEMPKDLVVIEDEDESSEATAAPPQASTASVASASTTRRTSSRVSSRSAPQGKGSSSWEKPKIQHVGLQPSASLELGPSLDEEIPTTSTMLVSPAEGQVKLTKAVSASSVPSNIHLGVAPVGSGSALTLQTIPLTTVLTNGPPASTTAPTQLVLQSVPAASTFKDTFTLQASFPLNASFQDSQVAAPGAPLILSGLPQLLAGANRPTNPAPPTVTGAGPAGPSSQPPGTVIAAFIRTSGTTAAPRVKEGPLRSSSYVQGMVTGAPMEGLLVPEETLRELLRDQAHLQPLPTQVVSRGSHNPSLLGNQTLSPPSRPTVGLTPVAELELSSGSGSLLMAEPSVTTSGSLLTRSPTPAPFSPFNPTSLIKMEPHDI
# In short: as §1
# [6] = biological target: T3, ELK4 (Homo sapiens, UniProt P28324-2 1-405); details: protein: recombinant; tags: N-terminal GST; dsDNA, one strand shown
# T3 sequence: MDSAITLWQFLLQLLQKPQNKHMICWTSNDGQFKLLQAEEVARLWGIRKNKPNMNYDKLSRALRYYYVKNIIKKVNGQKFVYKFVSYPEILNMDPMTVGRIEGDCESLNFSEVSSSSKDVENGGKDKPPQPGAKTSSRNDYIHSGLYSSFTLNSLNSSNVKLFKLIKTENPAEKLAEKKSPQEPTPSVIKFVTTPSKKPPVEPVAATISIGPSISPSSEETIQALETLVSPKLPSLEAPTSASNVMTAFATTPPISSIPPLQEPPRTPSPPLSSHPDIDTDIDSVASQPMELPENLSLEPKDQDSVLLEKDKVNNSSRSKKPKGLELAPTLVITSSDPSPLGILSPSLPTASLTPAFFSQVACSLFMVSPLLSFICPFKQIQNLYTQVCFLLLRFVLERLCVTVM
# In short: as §1
# [7] = biological target: T4, ELF3 (Homo sapiens, UniProt P78545 1-371); details: protein: recombinant; tags: N-terminal GST; dsDNA, one strand shown
# T4 sequence: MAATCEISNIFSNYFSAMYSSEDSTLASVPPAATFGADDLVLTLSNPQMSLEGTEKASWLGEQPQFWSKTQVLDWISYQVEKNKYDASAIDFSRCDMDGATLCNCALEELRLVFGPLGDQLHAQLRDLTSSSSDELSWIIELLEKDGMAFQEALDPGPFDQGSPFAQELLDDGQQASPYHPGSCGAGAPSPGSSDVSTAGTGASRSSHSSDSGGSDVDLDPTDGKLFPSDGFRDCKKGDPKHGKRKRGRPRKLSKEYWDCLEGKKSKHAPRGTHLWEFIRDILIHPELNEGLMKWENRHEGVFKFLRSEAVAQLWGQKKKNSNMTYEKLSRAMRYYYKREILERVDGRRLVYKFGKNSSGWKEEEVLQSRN
# In short: as §1
# [8] = biological target: CRX (Homo sapiens, UniProt O43186 1-299); details: protein: recombinant; tags: N-terminal GST; dsDNA, one strand shown
# Chain of CRX (O43186 whole entry): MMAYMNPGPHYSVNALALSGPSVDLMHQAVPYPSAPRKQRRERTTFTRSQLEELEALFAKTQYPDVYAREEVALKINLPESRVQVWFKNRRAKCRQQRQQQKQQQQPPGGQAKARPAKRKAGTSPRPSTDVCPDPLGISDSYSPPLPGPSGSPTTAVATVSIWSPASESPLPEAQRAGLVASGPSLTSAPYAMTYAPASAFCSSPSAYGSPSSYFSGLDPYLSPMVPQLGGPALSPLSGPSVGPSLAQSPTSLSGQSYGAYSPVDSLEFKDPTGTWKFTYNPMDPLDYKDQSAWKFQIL
# In short: as §1
# [9] = biological target: ETV1 (Homo sapiens, UniProt P50549 1-477); details: protein: recombinant; tags: N-terminal GST; dsDNA, one strand shown
# Chain of ETV1 (P50549 whole entry): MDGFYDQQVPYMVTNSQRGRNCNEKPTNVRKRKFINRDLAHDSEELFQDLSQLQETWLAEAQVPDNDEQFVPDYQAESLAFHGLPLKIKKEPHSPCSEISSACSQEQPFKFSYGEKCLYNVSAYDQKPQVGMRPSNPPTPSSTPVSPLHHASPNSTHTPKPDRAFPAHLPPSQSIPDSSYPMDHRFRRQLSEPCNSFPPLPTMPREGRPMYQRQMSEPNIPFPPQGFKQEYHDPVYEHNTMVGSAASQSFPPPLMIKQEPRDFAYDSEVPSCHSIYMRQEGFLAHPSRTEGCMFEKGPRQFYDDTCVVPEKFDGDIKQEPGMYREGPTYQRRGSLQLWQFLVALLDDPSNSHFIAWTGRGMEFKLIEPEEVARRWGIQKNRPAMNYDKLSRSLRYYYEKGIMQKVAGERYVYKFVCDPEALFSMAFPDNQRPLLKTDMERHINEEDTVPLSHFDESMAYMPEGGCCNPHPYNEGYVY
# In short: as §1
sequence,measurement,setting,value
TAGCAT,binding signal,[1],"1.13 fold enrichment (6-mer frequency, TF over GST control)"
same,binding signal,[2],"1.09 fold enrichment (6-mer frequency, TF over GST control)"
same,binding signal,[3],"1.38 fold enrichment (6-mer frequency, TF over GST control)"
same,binding signal,[4],"1.07 fold enrichment (6-mer frequency, TF over GST control)"
same,binding signal,[5],"1.16 fold enrichment (6-mer frequency, TF over GST control)"
same,binding signal,[6],"1.16 fold enrichment (6-mer frequency, TF over GST control)"
same,binding signal,[7],"1.15 fold enrichment (6-mer frequency, TF over GST control)"
same,binding signal,[8],"1.42 fold enrichment (6-mer frequency, TF over GST control)"
same,binding signal,[9],"1.17 fold enrichment (6-mer frequency, TF over GST control)"
